Drawing on PubChem BioAssay (EPA / NIEHS), this text covers AC50 and outcome for 5 compounds.

Experiment [1] in a line: ACEA_ER_80hr: ACEA Biosciences xCELLigence Real-Time Cell Analysis on Estrogen Receptor Agonism for Proliferation (AID 2282667; active = hit-call score of the fitted dose curve at least 0.9, where 1 is the maximum). The note with it: T47D proliferation, impedance (xCELLigence), 80 h. In a few lines:
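T47D human breast cells were seeded on electrode plates, monitored overnight, then exposed continuously to compounds in eight-point 1:4 dilutions from 100 uM (max 0.5% DMSO). Impedance-based growth was read at 80 h, fitted upward relative to DMSO.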

A short description of experiment [2]: ATG_CRE_CIS: Attagene CIS-FACTORIAL HepG2 Assay for human cAMP Responsive Element (CRE) binding protein 3 (AID 2282926). The settings on record: HepG2 CRE cis-reporter, Attagene multiplexed mRNA; actives raise or lower the signal. In a few lines:
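Capillary electrophoresis of 6-FAM-labelled, HpaI-digested PCR products quantified reporter transcripts. These came from HepG2 transiently transfected with cis-element reporters and exposed to test chemicals for 24 hours, with DMSO defining baseline activity.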

The target of experiment [3] is CCAAT/enhancer-binding protein beta (Homo sapiens) (UniProt P17676). The experiment in a line: ATG_C_EBP_CIS: Attagene CIS-FACTORIAL HepG2 Assay for human CCAAT/Enhancer Binding Protein (C/EBP) beta (AID 2282927). The settings on record: HepG2 Attagene cis-factorial transcription factor reporter; actives raise or lower the signal. The method, boiled down:
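Transiently transfected HepG2 (MRTU library, endogenous TF-driven promoters); 24 h dosing; total RNA → oligo(dT) RT → PCR → 6-FAM primer extension → HpaI digest → CE; fit bidirectionally vs DMSO.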

Experiment [4] is described as follows: ATG_CMV_CIS: Attagene CIS-FACTORIAL HepG2 Assay for human CMV (Internal Marker) (AID 2282928).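 Also: endpoint acts as a background internal control marker rather than a target.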 The note with it: HepG2 CMV promoter reporter, transcription factor profiling; actives raise or lower the signal. In a few lines: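 Fluorescence intensity of RT-PCR-derived reporter fragments, resolved by capillary electrophoresis, gives the signal. HepG2 liver cells bearing transfected cis-element reporters were treated 24 h; activity in either direction was fit relative to DMSO-treated controls.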

The nature of experiment [5]: ATG_DR4_LXR_CIS: Attagene CIS-FACTORIAL HepG2 Assay for human Liver X Receptor (LXR), DR4 submotif (AID 2282929). The settings on record: HepG2 Attagene DR4 cis-reporter, mRNA transcription; actives raise or lower the signal. The method, boiled down: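 Endogenous factor activity at a DR4 cis-element is read as reporter mRNA in transiently transfected HepG2 cells. Exposure lasts 24 h; transcripts are amplified, fluorescently labelled and sized by capillary electrophoresis, with DMSO as baseline.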

The target in experiment [6] is Aryl hydrocarbon receptor (Homo sapiens) (UniProt P35869). The experiment is described as follows: ATG_Ahr_CIS: Attagene CIS-FACTORIAL HepG2 Assay for human Aryl Hydrocarbon Receptor (Ahr) (AID 2282930). The note with it: HepG2 AhR cis-factorial reporter transcription; actives raise or lower the signal. In a few lines: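 Read-out: reporter mRNA quantified by RT-PCR with fluorescent primer extension and capillary electrophoresis. Human HepG2 liver cells carried transfected cis-promoter reporter units and were exposed to chemical for 24 h; gain or loss fitted relative to DMSO.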
Chain of Aryl hydrocarbon receptor (Homo sapiens) (P35869 whole entry, looked up): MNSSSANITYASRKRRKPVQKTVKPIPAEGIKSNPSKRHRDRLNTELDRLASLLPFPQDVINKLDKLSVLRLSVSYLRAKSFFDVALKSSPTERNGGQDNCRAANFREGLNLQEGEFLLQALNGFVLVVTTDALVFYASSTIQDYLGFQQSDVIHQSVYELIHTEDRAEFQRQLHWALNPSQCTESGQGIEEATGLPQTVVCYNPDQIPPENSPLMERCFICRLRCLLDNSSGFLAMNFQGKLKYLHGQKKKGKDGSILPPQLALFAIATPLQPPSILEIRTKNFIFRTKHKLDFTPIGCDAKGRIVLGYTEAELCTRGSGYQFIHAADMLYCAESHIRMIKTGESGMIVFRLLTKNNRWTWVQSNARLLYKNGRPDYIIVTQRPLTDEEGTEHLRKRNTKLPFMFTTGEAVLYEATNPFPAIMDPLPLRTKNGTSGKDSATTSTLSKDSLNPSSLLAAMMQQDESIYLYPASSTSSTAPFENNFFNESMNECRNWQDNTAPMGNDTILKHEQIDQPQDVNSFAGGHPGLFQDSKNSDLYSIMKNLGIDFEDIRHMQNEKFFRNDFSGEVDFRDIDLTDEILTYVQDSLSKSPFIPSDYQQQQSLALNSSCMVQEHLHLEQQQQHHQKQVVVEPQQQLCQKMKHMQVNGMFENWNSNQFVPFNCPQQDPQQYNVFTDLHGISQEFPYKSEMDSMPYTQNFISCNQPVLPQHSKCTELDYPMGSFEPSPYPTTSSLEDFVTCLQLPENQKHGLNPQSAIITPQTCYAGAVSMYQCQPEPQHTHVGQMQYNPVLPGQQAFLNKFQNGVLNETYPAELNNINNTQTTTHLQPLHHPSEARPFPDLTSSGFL

Experiment [7] can be described thus: ATG_AP_1_CIS: Attagene CIS-FACTORIAL HepG2 Assay for human Activator Protein 1 (AP-1) (AID 2282931). The settings on record: HepG2 Attagene cis-factorial AP-1 reporter mRNA; actives raise or lower the signal. The method, boiled down:
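Fluorescence of labelled PCR fragments separated by capillary electrophoresis gives reporter mRNA levels. HepG2 with transfected cis-regulated reporter units, 24 h exposure; DMSO serves as baseline for bidirectional curve fits.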

Experiment [8] is described as follows: ATG_AP_2_CIS: Attagene CIS-FACTORIAL HepG2 Assay for human Activator Protein 2 (AP-2) (AID 2282932). The note with it: HepG2 AP-2 cis-reporter, Attagene transcription factor profiling; actives raise or lower the signal. The method, boiled down:
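Liver-derived HepG2 line, cis-reporter system measuring endogenous factors; 24 h dosing; reporter mRNA detected by fluorescent RT-PCR and capillary electrophoresis.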

The nature of experiment [9]: ATG_BRE_CIS: Attagene CIS-FACTORIAL HepG2 Assay for human Bone Morphogenetic Protein (BMP) Response Element (BRE) (AID 2282933). The note with it: HepG2 BMP response element reporter, Attagene transcription factor profiling; actives raise or lower the signal. The method, boiled down:
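A HepG2 multiplex reporter system measured inducible reporter mRNA 24 h post-dosing. Detection: RT-PCR, 6-FAM primer extension, HpaI digestion, capillary electrophoresis. Activity fitted bidirectionally relative to DMSO.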

For experiment [10], the target named is Retinoic acid receptor alpha (Homo sapiens) (UniProt P10276). The experiment is described as follows: ATG_DR5_RAR_CIS: Attagene CIS-FACTORIAL HepG2 Assay for human Retinoic Acid Receptor Alpha (RARE), DR5 submotif (AID 2282934). The note with it: HepG2 Attagene cis-factorial RARE DR5 reporter, mRNA; actives raise or lower the signal. In a few lines:
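Read-out: DR5-driven reporter transcript measured by RT-PCR, 6-FAM primer extension, HpaI digest and capillary electrophoresis. Human HepG2 liver cells carry transiently transfected cis-element reporter constructs; dosing lasts 24 h. Gain or loss of signal fitted against DMSO baseline.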

Experiment [11] concerns the target Transcription factor E2F1 (Homo sapiens) (UniProt Q01094). The experiment in a line: ATG_E2F_CIS: Attagene CIS-FACTORIAL HepG2 Assay for human E2F Transcription Factor 1 (AID 2282935). The note with it: HepG2 Attagene cis-reporter, E2F reporter RNA transcripts; actives raise or lower the signal. In a few lines:
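Liver-derived HepG2 cells expressing transfected promoter-driven reporter units received test chemical for 24 hours. Signal gains or losses were fitted bidirectionally against DMSO.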

Experiment [12] in a line: ATG_E_Box_CIS: Attagene CIS-FACTORIAL HepG2 Assay for human Enhancer Box (E-box) (AID 2282936). The note with it: HepG2 E-box cis-reporter transcription, actives raise or lower the signal. In a few lines:
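In this cell-based setup, HepG2 cells bearing transfected promoter-driven reporter units were exposed to chemicals for 24 h; reporter transcripts were amplified, 6-FAM-labelled, cut with HpaI and sized by capillary electrophoresis.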

The nature of experiment [13]: ATG_M_61_CIS: Attagene CIS-FACTORIAL HepG2 Assay for M61 Transcription Factor (Internal Marker) (AID 2282937). The settings on record: HepG2 Attagene CIS-FACTORIAL M61 internal marker reporter; actives raise or lower the signal. In a few lines:
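This endpoint serves as an internal background control within a multiplexed HepG2 cis-reporter panel. Cells are exposed for 24 h; reporter mRNA is amplified, fluorescently labelled and sized by capillary electrophoresis, with DMSO as negative control.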

Experiment [14] in a line: ATG_EGR_CIS: Attagene CIS-FACTORIAL HepG2 Assay for human Early Growth Response 1 (EGR1) (AID 2282938). The note with it: HepG2 Attagene CIS-FACTORIAL EGR reporter mRNA; actives raise or lower the signal. The method, boiled down: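 HepG2, transient MRTU transfection (cis promoters), 24 h compound. RNA → RT (oligo-dT) → PCR → 6-FAM labelling → HpaI cut → CE fluorescence. Bidirectional fit, DMSO baseline.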

Experiment [15] in a line: ATG_ERE_CIS: Attagene CIS-FACTORIAL HepG2 Assay for Estrogen Response Element (ERE) (AID 2282940). The settings on record: HepG2 ERE cis-reporter, Attagene RNA transcript; actives raise or lower the signal. The method, boiled down:
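Human liver cells (HepG2) bearing transiently transfected, promoter-regulated reporter units were exposed 24 h. Reporter mRNA induction was detected by capillary electrophoresis of labelled RT-PCR products and fitted bidirectionally to DMSO.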

The nature of experiment [16]: ATG_Ets_CIS: Attagene CIS-FACTORIAL HepG2 Assay for human Erythroblast Transformation Specific (ETS) (AID 2282941). The note with it: HepG2 ETS cis-reporter transcription, actives raise or lower the signal. The method, boiled down: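 Multiplexed reporter transcript profiling: HepG2, 24 h treatment, total RNA to cDNA, PCR, 6-FAM labelling, HpaI cut, capillary electrophoresis. Gain- or loss-of-signal fitted against DMSO.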

Experiment [17] deals with Hepatocyte nuclear factor 3-beta (Homo sapiens) (UniProt Q9Y261). The experiment is described as follows: ATG_FoxA2_CIS: Attagene CIS-FACTORIAL HepG2 Assay for human Forkhead box A2 (FOXA2) (AID 2282942). The settings on record: HepG2 cis-reporter transcription factor activity, 24 h; actives raise or lower the signal. In a few lines: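 Cells: HepG2, transient multiplex reporter transfection. Exposure 24 h. Detection: reporter-specific RT-PCR, fluorescent labelling, restriction digest, capillary electrophoresis. Analysis: bidirectional curve fit, DMSO as negative control.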
Chain of Hepatocyte nuclear factor 3-beta (Homo sapiens) (Q9Y261 whole entry, looked up): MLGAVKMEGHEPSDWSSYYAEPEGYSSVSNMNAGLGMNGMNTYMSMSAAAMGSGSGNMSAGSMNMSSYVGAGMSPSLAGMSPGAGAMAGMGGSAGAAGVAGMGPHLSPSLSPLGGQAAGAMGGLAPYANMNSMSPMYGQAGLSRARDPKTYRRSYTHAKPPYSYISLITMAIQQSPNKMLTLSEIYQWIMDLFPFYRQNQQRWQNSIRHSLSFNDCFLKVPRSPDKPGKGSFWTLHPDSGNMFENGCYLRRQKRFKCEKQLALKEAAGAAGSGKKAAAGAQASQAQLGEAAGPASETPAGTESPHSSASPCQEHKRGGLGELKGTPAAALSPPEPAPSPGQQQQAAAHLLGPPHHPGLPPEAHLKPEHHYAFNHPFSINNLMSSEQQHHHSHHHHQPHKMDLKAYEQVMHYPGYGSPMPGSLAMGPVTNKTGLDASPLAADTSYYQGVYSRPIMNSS

Experiment [18] in a line: ATG_FoxO_CIS: Attagene CIS-FACTORIAL HepG2 Assay for human Forkhead box O (FoxO) (AID 2282943). The settings on record: HepG2 Attagene cis-reporter, FoxO element, mRNA; actives raise or lower the signal. In a few lines: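 Read-out: fluorescence of 6-FAM-labelled reporter cDNA fragments resolved by capillary electrophoresis. Transiently transfected HepG2 cells were dosed for 24 h; activity fitted in both directions relative to DMSO controls.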

The nature of experiment [19]: ATG_GATA_CIS: Attagene CIS-FACTORIAL HepG2 Assay for human GATA Binding Protein (AID 2282944). The settings on record: HepG2 GATA cis-element reporter, Attagene multiplex mRNA; actives raise or lower the signal. In a few lines:
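Transfected cis-reporter HepG2 cells were treated with chemicals for 24 hours. Total RNA was then converted to cDNA, amplified with reporter-specific primers and analysed by fluorescent capillary electrophoresis, using DMSO-treated wells as baseline.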

Inconclusive results are not listed. Active and inactive are the calls of the source. The calls were made as follows, unless noted: active = hit-call score of the fitted dose curve at least 0.9, where 1 is the maximum; inactive = score below 0.9.

Chain of Transcription factor E2F1 (Homo sapiens) (Q01094 whole entry, looked up): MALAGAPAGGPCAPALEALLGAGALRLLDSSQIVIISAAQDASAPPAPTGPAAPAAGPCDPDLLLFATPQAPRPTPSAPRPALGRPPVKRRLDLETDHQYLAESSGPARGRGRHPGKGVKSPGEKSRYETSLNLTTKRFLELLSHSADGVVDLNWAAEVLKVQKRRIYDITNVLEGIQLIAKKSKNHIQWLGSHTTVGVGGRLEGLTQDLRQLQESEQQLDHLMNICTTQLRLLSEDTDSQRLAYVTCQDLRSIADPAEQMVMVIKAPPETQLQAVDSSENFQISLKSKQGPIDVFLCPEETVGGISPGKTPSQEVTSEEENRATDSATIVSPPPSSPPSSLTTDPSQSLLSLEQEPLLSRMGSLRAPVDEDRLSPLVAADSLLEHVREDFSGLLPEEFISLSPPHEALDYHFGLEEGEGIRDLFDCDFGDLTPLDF
Chain of CCAAT/enhancer-binding protein beta (Homo sapiens) (P17676 whole entry, looked up): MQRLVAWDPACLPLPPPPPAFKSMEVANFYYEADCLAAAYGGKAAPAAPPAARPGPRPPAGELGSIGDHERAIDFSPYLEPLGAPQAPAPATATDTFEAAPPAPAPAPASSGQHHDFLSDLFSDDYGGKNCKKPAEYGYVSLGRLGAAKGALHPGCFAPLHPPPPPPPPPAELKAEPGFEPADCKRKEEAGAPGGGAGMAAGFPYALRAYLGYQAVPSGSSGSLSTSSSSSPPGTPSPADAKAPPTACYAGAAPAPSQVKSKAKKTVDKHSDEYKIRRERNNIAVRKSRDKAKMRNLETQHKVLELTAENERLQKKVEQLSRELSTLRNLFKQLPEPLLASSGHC
Chain of Retinoic acid receptor alpha (Homo sapiens) (P10276 whole entry, looked up): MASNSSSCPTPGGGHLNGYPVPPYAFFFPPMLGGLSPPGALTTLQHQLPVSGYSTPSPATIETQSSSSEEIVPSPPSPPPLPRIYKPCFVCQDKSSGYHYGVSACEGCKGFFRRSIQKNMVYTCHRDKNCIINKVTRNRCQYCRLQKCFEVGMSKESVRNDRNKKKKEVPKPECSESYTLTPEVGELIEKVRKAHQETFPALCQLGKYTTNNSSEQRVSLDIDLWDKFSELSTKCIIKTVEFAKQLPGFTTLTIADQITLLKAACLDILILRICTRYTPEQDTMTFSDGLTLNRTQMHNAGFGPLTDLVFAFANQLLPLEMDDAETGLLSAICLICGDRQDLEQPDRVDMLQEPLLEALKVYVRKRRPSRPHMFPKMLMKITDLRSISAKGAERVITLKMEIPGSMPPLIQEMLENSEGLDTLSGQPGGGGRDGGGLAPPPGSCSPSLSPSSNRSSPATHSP

A word on the AC50: it is the concentration at which the activity in the assay is half-maximal. For the compound `Brc1nc2ccccc2s1`, the half-maximal activity concentration (AC50) is 0.0408 µM (active) in experiment [1]; 100 µM (active) in experiment [5]; 2.56 µM (active) in experiment [6]; 65.1 µM (active) in [7]; 100 µM (active) in [12]. The compound was classed as inactive in experiment [2], in [3], in experiment [4], in [8], in experiment [9] and in [10]. Besides, the compound was classed as inactive in experiment [11], in [13], in [14], in experiment [15], in [16] and in [17]. The call in experiment [18] and in experiment [19] was inactive.
Regarding `O=C(Cl)c1ccc(Cl)cc1Cl`, the compound was called inactive in experiment [1], in experiment [2], in [3], in experiment [4], in experiment [5] and in [6]. For the same compound, the outcome in experiment [7], in experiment [8], in [9], in experiment [10], in experiment [11] and in [12] was inactive. In addition, the call in experiment [13], in [14], in [15], in experiment [16], in [17] and in experiment [18] was inactive. For the same compound, the result in experiment [19] was inactive.
For the compound `O=C1c2c(O)ccc(Nc3ccc(CCO)cc3)c2C(=O)c2c([N+](=O)[O-])ccc(O)c21`, the outcome in experiment [1], in [2], in experiment [3], in experiment [5], in experiment [8] and in experiment [9] was inactive. Besides, the result in experiment [10], in experiment [11], in experiment [12], in experiment [13], in experiment [14] and in experiment [15] was inactive. Also, the compound was called inactive in experiment [16], in experiment [17], in experiment [18] and in [19]. The AC50 in [4] is 12 µM (active); in experiment [6], 0.896 µM (active); in [7], 17.7 µM (active).
Turning to `CN(N=O)C(=O)N[C@@H]1[C@@H](O)[C@H](O)[C@@H](CO)O[C@@H]1O`, the call in experiment [1], in experiment [2], in [3], in [4], in experiment [5] and in experiment [6] was inactive. Besides, the call in experiment [7], in experiment [8], in experiment [9], in [10], in [11] and in experiment [12] was inactive. Also, the outcome in experiment [13], in experiment [14], in [15], in experiment [16], in experiment [17] and in [18] was inactive. Also, the compound was called inactive in [19].
For `OCC(F)(F)C(F)(F)C(F)(F)C(F)(F)C(F)(F)C(F)(F)C(F)(F)C(F)(F)CO`, the AC50 in experiment [1] was 0.188 µM (active); in experiment [15] it was 0.163 µM (active). Further, the compound was called inactive in [2], in [3], in experiment [4], in experiment [5], in experiment [6] and in experiment [7]. Further, the outcome in [8], in [9], in experiment [10], in [11], in experiment [12] and in experiment [13] was inactive. The compound was classed as inactive in [14], in experiment [16], in experiment [17], in [18] and in [19].
